From paper PMC8384837, “Expanding the binding specificity for RNA recognition by a PUF domain” come the findings set out here.

Holding throughout (test): yeast three-hybrid, YBZ-1, SC-Leu-His + 0.5 mM 3-AT, 4 days
Common to all, as to conditions: tags: N-Gal4 AD-HA kept; label: inside an RPR1-promoter hybrid RNA with tandem MS2 sites; ssRNA

For one test, the target named is PUM1 PUF domain R7-RTQ (Homo sapiens, UniProt Q14671 828-1176, S1079R;N1080T;E1083Q). The gist of the method:
(§1)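 Each repeat of the Pumilio-1 PUF domain was randomized at its three base-contacting residues, and these libraries were co-expressed from a centromeric plasmid with matching RNA elements in strain YBZ-1. After four days on SC-Leu (input) or SC-Leu-His + 0.5 mM 3-AT (selection), the repeat regions were PCR-amplified and Illumina-sequenced. The interaction score compares variant frequency between input and selection as a log change, computed in log2 with a pseudocount of 1 for absent variants.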

The target in a further test is PUM1 PUF domain R7-ISK (Homo sapiens, UniProt Q14671 828-1176, S1079I;N1080S;E1083K). A digest of the protocol:
as §1

Another test has as its target PUM1 PUF domain R3-PFF (Homo sapiens, UniProt Q14671 828-1176, C935P;R936F;Q939F). A digest of the protocol: as §1
The target of the next test is PUM1 PUF domain R3-WCR (Homo sapiens, UniProt Q14671 828-1176, C935W;R936C;Q939R). A digest of the protocol: as §1
Another test has as its target PUM1 PUF domain R4-EYG (Homo sapiens, UniProt Q14671 828-1176, N971E;H972Y;Q975G). The gist of the method: as §1
In a further test the target is PUM1 PUF domain R3-FCG (Homo sapiens, UniProt Q14671 828-1176, C935F;R936C;Q939G). A digest of the protocol:
as §1

Another test deals with PUM1 PUF domain R7-CFP (Homo sapiens, UniProt Q14671 828-1176, S1079C;N1080F;E1083P). The gist of the method: as §1
For another test, the target named is PUM1 PUF domain R5-QKR (Homo sapiens, UniProt Q14671 828-1176, C1007Q;R1008K;Q1011R). A digest of the protocol:
as §1

A further test deals with PUM1 PUF domain R3-YWW (Homo sapiens, UniProt Q14671 828-1176, C935Y;R936W;Q939W). The gist of the method:
as §1

The next test deals with PUM1 PUF domain R3-DRE (Homo sapiens, UniProt Q14671 828-1176, C935D;Q939E). A digest of the protocol: as §1

As to “GGCUAGAACUAGUGGAUCCCCCGGCGCCCGGCGGCUCGAGCCCGGGUAAGUUUAAAUAGUCUGCAUGCCGCCGGGCGCCAUGCCUGCAGGUCGACUCUAGAAAACAUG”, the binding signal was 4.75 log2 enrichment (interaction score) with PUM1 PUF domain R7-RTQ and 2 log2 enrichment (interaction score) in the test with PUM1 PUF domain R7-ISK.
Consider “GGCUAGAACUAGUGGAUCCCCCGGCGCCCGGCGGCUCGAGCCCGGGUAAGUGUAAUUAGUCUGCAUGCCGCCGGGCGCCAUGCCUGCAGGUCGACUCUAGAAAACAUG”, for which the results for the binding signal with PUM1 PUF domain R3-PFF and with PUM1 PUF domain R3-WCR were 3.19 log2 enrichment (interaction score) and 1.63 log2 enrichment (interaction score), respectively.
“GGCUAGAACUAGUGGAUCCCCCGGCGCCCGGCGGCUCGAGCCCGGGUAAGUGUAAAUAGUCUGCAUGCCGCCGGGCGCCAUGCCUGCAGGUCGACUCUAGAAAACAUG”: the binding signal is 3.15 log2 enrichment (interaction score) in the test with PUM1 PUF domain R4-EYG, 0.82 log2 enrichment (interaction score) with PUM1 PUF domain R3-FCG and 1.1 log2 enrichment (interaction score) with PUM1 PUF domain R3-PFF.
Turning to “GGCUAGAACUAGUGGAUCCCCCGGCGCCCGGCGGCUCGAGCCCGGGUAAGUGUACAUAGUCUGCAUGCCGCCGGGCGCCAUGCCUGCAGGUCGACUCUAGAAAACAUG”, the binding signal with PUM1 PUF domain R4-EYG is 0.47 log2 enrichment (interaction score).
Consider “GGCUAGAACUAGUGGAUCCCCCGGCGCCCGGCGGCUCGAGCCCGGGUAAGUAUAAAUAGUCUGCAUGCCGCCGGGCGCCAUGCCUGCAGGUCGACUCUAGAAAACAUG”, for which, in the test with PUM1 PUF domain R7-CFP, the binding signal was 2.42 log2 enrichment (interaction score).
For “GGCUAGAACUAGUGGAUCCCCCGGCGCCCGGCGGCUCGAGCCCGGGUAAGUGUAUAUAGUCUGCAUGCCGCCGGGCGCCAUGCCUGCAGGUCGACUCUAGAAAACAUG”, the binding signal with PUM1 PUF domain R4-EYG is 1.12 log2 enrichment (interaction score).
“GGCUAGAACUAGUGGAUCCCCCGGCGCCCGGCGGCUCGAGCCCGGGUAAGUGUCAAUAGUCUGCAUGCCGCCGGGCGCCAUGCCUGCAGGUCGACUCUAGAAAACAUG”: the binding signal in the test with PUM1 PUF domain R5-QKR was 5.65 log2 enrichment (interaction score).
Consider “GGCUAGAACUAGUGGAUCCCCCGGCGCCCGGCGGCUCGAGCCCGGGUAAGUGUAAGUAGUCUGCAUGCCGCCGGGCGCCAUGCCUGCAGGUCGACUCUAGAAAACAUG”, for which the binding signal with PUM1 PUF domain R3-YWW is 4.57 log2 enrichment (interaction score); with PUM1 PUF domain R3-FCG, 5.32 log2 enrichment (interaction score); with PUM1 PUF domain R3-DRE, 5.66 log2 enrichment (interaction score); in the test with PUM1 PUF domain R3-WCR, 4.82 log2 enrichment (interaction score).
